The values that follow come from PubChem BioAssay (NCATS).

Structures are written as SMILES. Inconclusive results are not listed. The source made the active and inactive calls. Unless noted, calls come from the whole dose curve; as a rule, active = well fitted curve in the direction sought with a large enough effect; inconclusive = small, poorly fitted or top-dose-only effect, or another doubt; inactive = no such curve, though single readings can be large; an effect the other way counts as inactive or inconclusive.

Experiment [1] addresses Peroxisome proliferator-activated receptor gamma (Homo sapiens) (UniProt P37231). Put plainly: qHTS assay for small molecule agonists of peroxisome proliferator-activated receptor gamma signaling (AID 588536; active = well fitted curve in the direction sought with a large enough effect in the signal ratio, with a control signal flat, not every such curve was filed as active; the % refers to the signal ratio;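 note: 0% = DMSO basal wells and 100% = rosiglitazone at 2 µM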). In short, it runs like this: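 HEK293 UAS-bla reporter line, 1% charcoal/dextran FBS; titration, 16 h, 37 C; CCF4 loading 2 h RT; fluorescence 460/530 nm. Normalized to rosiglitazone 2 uM = 100%, DMSO = 0%.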

For experiment [2] the target is unchanged. Briefly: qHTS assay for small molecule antagonists of peroxisome proliferator-activated receptor gamma signaling (AID 588537; active = well fitted inhibition curve with a large enough effect in the signal ratio, with a control signal flat, not every such curve was filed as active; the % refers to the signal ratio;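 note: reporter cells co-stimulated with 50 nM rosiglitazone agonist during compound treatment; % of control where 0% means no effect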). In short, it runs like this:
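We seeded GeneBLAzer HEK293 reporter cells at 3000 per well, allowed 6-6.5 h attachment at 37 C, then co-treated with test compound titrations and 50 nM rosiglitazone overnight (16 h). Inhibition was quantified from 460/530 nm emission ratios.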
Background: qHTS replaces the single test concentration by a dilution series.

A short description of experiment [3]: qHTS assay for small molecule agonists of retinoid X receptor alpha signaling (AID 588544; calls by dose curve;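 for activation: 0% = DMSO basal wells and 100% = reference agonist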). The settings on record: HEK293T RXRa-UAS-bla, beta-lactamase reporter, 18 h; 530 nm emission.
The target in experiment [4] is Retinoic acid receptor RXR-alpha (Homo sapiens) (UniProt P19793). The description is as above.
Chain of Retinoic acid receptor RXR-alpha (Homo sapiens) (P19793 whole entry, looked up): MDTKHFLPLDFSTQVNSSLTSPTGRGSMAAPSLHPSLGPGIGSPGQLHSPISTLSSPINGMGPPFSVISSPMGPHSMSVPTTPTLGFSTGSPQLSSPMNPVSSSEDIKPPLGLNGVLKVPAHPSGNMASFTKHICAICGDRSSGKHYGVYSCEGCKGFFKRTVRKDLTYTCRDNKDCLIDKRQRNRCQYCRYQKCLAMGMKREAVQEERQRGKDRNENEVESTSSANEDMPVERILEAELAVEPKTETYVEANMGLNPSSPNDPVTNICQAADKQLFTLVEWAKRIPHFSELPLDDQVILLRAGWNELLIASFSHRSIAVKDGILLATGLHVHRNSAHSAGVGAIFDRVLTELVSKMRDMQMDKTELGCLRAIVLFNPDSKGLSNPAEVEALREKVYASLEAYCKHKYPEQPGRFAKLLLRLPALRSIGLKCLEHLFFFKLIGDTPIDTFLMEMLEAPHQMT
Experiment [5] concerns the target Thyroid hormone receptor beta (Homo sapiens) (UniProt P10828). Briefly: qHTS assay for small molecule agonists of thyroid hormone receptor beta signaling (AID 588545; calls by dose curve). In short, it runs like this:
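HEK 293 TR-UAS-bla; agonist mode; 18 hrs, 37 C; CCF4, ex 405/em 460 and 530 nm; norm. T3 10 nM = 100%, DMSO = 0%; Hill fit → EC50, efficacy.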

The nature of experiment [6]: qHTS assay for small molecule antagonists of retinoid X receptor alpha signaling (AID 588546; active = well fitted inhibition curve with a large enough effect in the signal ratio, with a control signal flat, not every such curve was filed as active; the % refers to the signal ratio;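 note: cells stimulated with 9-cis-retinoic acid as agonist; % is set by controls: 0 for no effect and ±100 for the full control effect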). The settings on record: HEK293T RXRa-UAS-bla, beta-lactamase ratio, antagonist mode; measured here: W530 green channel, cytotoxicity proxy. An outline of the steps: (§1)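 Beta-lactamase reporter inhibition, read as CCF4 fluorescence ratio (ex 405, em 460/530 nm) after 2 h at RT. HEK293T UAS-bla cells, 2500/well, were stimulated with 9-cis-RA at 500 or 100 nM final alongside test compound for 18 h at 37 C.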

For experiment [7], the target named is Retinoic acid receptor RXR-alpha (Homo sapiens) (UniProt P19793). The description is as above. The settings on record: HEK293T RXRa-UAS-bla, beta-lactamase ratio, antagonist mode. An outline of the steps:
as §1

Experiment [8] can be described thus: qHTS assay for small molecule activators of the p53 signaling pathway (AID 651743; active = well fitted activation curve with a large enough effect in the signal ratio, not every such curve was filed as active; the % refers to the signal ratio; note: series mostly up to about 92 µM; % of control where 0% means no effect). Conditions: HCT-116 p53RE-bla, beta-lactamase FRET ratio, 16 h; activation: stronger effect = higher value. An outline of the steps: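 Cell-based beta-lactamase reporter (p53 response elements, HCT-116 background). After a 5-hour preincubation, cells received compound for 16 hours at 37 C; substrate development ran 2 hours at room temperature.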

Experiment [9] is described as follows: qHTS assay for environmental chemicals that activate the Aryl hydrocarbon Receptor (AhR) signaling pathway (AID 651777). Note: % of control where 0% means no effect; nearly all actives have a fitted effect of over 15% in size. Conditions: 1A2-DRE human hepatoma cells, luciferase, 24 h; activation: stronger effect = higher value. In short, it runs like this:
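Quantitative HTS in stably transfected human liver-derived cells whose luciferase gene sits downstream of the CYP1A2 promoter and dioxin response element. After 24 hr exposure at 37 C, One-Glo luminescence was measured.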

Experiment [10] addresses Peroxisome proliferator-activated receptor alpha (Homo sapiens) (UniProt Q07869). Briefly: qHTS assay for small molecule agonists of the peroxisome proliferator-activated receptor alpha (PPARalpha) signaling pathway (AID 651778). Note: % of control where 0% means no effect. The settings on record: PathHunter PPARalpha complementation, chemiluminescence, 6 h; max response: stronger effect = higher value. An outline of the steps:
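Cells plated at 2,000/well and held overnight at 37 C, 5% CO2, then compound added by pin tool for 6 hr; after PathHunter detection reagent and 60 min at room temperature, chemiluminescence from enzyme complementation was read.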

Experiment [11] in a line: qHTS assay for small molecule agonists of the antioxidant response element (ARE) signaling pathway measured by Nrf2-dependant transcriptional activity (AID 720636; active = well fitted curve in the direction sought with a large enough effect in the repeat runs; an effect the other way counts as inactive or inconclusive; note: % of control where 0% means no effect). An outline of the steps: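 Quantitative HTS format in HepG2 cells stably expressing an ARE-luciferase reporter; 16 hr compound treatment at 37 C, luciferase signal detected with ONE-Glo.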
Experiment [12] can be described thus: qHTS assay for small molecule agonists of the antioxidant response element (ARE) signaling pathway measured by Nrf2-dependant transcriptional activity - cell viability counter screen (AID 720653; active = well fitted curve in the direction sought with a large enough effect in the repeat runs; an effect the other way counts as inactive or inconclusive; note: % is set by controls: 0 for no effect and ±100 for the full control effect). The settings on record: ARE-bla HepG2 viability, CellTiter-Glo ATP luminescence, 16 h; max response: stronger effect = lower value. An outline of the steps:
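ARE-bla HepG2 cells (2,000/well) rested 5 hrs at 37C/5% CO2, then exposed to compounds in DMSO for 16 hrs. Viability was read in the same wells as intracellular ATP by luminescence, 30 min at room temperature after reagent addition.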

Experiment [13] is described as follows: qHTS assay for cell viability of HEK293 cells (AID 743288). Note: % is set by controls: 0 for no effect and ±100 for the full control effect; nearly all actives have a fitted effect of over 50% in size. The settings on record: ATP luminescence (CellTiter-Glo), 18 h; max response: stronger effect = lower value. An outline of the steps: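 Parental HEK293 cells, 2,000 per well, preincubated at least 5 h at 37 C, then exposed to compounds in DMSO for 18 h at 37 C. Viability by CellTiter-Glo ATP luminescence after 30 min at room temperature.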

Experiment [14] can be described thus: qHTS assay for cell viability of the p53RE-bla HCT-116 cell line (AID 743292). Note: % is set by controls: 0 for no effect and ±100 for the full control effect; nearly all actives have a fitted effect of over 55% in size. An outline of the steps: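 Viability of compound-treated p53RE-bla HCT-116 cells is taken from ATP-dependent luciferase luminescence. Treatment lasts 16 h at 37 C after a 5 h settling period; detection follows 30 min at room temperature.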
In experiment [15] the target is Nuclear receptor subfamily 1 group I member 2 (Rattus norvegicus) (UniProt Q9R1A7). Put plainly: qHTS assay for small molecule activators of the rat pregnane X receptor (rPXR) signaling pathway (AID 651751; call rule not given here; note: 0% is about no effect). Conditions: rPXR reporter cells, luciferase (One-Glo), 24 h.
Chain of Nuclear receptor subfamily 1 group I member 2 (Rattus norvegicus) (Q9R1A7 whole entry, looked up): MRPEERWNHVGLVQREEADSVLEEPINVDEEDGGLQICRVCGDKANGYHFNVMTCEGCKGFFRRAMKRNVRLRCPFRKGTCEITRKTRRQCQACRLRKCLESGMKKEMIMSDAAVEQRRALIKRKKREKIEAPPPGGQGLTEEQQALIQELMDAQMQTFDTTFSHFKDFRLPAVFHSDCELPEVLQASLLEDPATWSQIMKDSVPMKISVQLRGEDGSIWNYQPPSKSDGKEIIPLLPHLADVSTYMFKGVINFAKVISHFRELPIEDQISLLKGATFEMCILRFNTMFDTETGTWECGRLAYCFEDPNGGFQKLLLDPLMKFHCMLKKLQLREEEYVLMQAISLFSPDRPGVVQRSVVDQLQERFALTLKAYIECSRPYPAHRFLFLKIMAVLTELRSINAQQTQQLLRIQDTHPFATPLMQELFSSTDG
Experiment [16] in a line: qHTS assay for small molecule activators of the human pregnane X receptor (PXR) signaling pathway (AID 720659; call rule not given here; note: 0% is about no effect).
The target in experiment [17] is Vitamin D3 receptor (Homo sapiens) (UniProt P11473). Briefly: qHTS assay for small molecule antagonists of vitamin D receptor signaling (AID 588541; calls by dose curve;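 note: receptor activated by calcitriol during compound treatment; series mostly up to about 77 µM; % is set by controls: 0 for no effect and ±100 for the full control effect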). An outline of the steps: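 VDR-UAS-bla HEK293T cells (2000/well, 2% charcoal-stripped FBS) were treated with titrated compounds plus 1-alpha,25-dihydroxyvitamin D3 (50 nM or 3 nM final) for 16 h at 37 C. CCF4 beta-lactamase fluorescence was read; Hill fits gave IC50.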
Chain of Vitamin D3 receptor (Homo sapiens) (P11473 whole entry, looked up): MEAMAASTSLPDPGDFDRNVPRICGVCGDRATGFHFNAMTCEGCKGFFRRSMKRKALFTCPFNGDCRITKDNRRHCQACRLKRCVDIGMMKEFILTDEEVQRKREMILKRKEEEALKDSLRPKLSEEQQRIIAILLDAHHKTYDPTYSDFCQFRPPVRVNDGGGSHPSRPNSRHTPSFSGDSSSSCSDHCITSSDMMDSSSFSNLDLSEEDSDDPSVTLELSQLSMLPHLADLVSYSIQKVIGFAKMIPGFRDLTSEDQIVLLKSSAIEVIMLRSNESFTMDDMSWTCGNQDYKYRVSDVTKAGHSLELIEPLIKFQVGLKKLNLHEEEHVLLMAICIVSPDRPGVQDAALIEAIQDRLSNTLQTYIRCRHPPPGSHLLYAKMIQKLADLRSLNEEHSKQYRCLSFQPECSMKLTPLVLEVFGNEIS

The target is the same in experiment [18]. Put plainly: qHTS assay for small molecule agonists of vitamin D receptor signaling (AID 588543; calls by dose curve;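 note: 0% = DMSO basal and 100% = reference agonist control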). An outline of the steps:
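VDR-UAS-bla HEK293T cells, 2000/well, 2% charcoal-stripped FBS; compound titration 16 h at 37 C; CCF4 beta-lactamase ratio read. Normalized to 50 nM 1-alpha,25-dihydroxyvitamin D3 (100%) and DMSO; Hill fit gives EC50, efficacy.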

Experiment [19] is described as follows: qHTS assay for small molecule antagonists of peroxisome proliferator-activated receptor delta signaling (AID 588535).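 Note: cells co-treated with a PPAR-delta agonist as stimulator during compound exposure.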 The settings on record: HEK293T PPARd-UAS-bla, beta-lactamase FRET ratio, 18 h; 460 nm channel. In short, it runs like this: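 Reporter: UAS-bla under PPAR-delta response element, HEK293T host. Medium: 2% charcoal/dextran FBS. Dosing: titration, 18 hrs, 37 C. Detection: CCF4, 2 hrs RT, 405 ex/460 and 530 em.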

Chain of Thyroid hormone receptor beta (Homo sapiens) (P10828 whole entry, looked up): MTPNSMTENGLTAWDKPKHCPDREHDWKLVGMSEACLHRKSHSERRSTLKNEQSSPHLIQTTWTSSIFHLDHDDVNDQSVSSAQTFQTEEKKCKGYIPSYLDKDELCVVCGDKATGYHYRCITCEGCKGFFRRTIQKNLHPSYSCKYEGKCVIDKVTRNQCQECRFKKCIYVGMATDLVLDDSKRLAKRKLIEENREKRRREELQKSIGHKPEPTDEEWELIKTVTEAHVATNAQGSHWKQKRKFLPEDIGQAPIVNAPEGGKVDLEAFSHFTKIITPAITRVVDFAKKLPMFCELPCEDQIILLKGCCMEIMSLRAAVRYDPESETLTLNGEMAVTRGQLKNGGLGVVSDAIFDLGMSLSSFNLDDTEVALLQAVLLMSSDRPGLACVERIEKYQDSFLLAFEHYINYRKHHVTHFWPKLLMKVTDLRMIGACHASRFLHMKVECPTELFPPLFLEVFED
Chain of Peroxisome proliferator-activated receptor alpha (Homo sapiens) (Q07869 whole entry, looked up): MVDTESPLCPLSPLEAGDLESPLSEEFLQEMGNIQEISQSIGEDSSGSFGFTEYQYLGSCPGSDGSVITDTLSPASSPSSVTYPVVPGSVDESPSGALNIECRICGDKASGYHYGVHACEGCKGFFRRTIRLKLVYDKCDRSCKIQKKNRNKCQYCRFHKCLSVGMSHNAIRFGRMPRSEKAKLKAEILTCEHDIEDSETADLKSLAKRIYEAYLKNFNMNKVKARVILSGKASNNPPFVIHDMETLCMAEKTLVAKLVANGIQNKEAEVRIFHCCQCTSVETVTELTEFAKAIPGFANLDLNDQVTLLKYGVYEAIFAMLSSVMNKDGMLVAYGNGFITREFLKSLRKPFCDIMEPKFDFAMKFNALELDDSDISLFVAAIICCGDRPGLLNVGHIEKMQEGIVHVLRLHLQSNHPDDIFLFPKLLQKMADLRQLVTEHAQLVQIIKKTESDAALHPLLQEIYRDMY
Chain of Peroxisome proliferator-activated receptor gamma (Homo sapiens) (P37231 whole entry, looked up): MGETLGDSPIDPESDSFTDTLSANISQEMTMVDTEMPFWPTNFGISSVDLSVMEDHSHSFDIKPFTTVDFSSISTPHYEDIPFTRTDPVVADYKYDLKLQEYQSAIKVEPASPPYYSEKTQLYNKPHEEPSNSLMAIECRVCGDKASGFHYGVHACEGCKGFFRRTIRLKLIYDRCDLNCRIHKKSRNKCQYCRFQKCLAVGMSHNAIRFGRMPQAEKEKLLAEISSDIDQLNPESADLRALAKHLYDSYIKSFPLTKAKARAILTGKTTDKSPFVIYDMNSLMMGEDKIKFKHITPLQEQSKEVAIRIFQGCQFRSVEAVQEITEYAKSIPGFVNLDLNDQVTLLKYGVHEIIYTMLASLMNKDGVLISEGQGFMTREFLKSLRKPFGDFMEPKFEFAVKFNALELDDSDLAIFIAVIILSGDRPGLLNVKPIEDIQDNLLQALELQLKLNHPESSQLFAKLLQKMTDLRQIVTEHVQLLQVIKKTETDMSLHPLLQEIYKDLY

As to `CCOC(=O)CCCCCCCCC(=O)OCC`, the result in [1] and in experiment [16] was inactive. Further, the Potency entry in [2], in experiment [4], in experiment [5], in experiment [11] and in experiment [14] was “inactive” throughout. In addition, the max response in experiment [3] is 3.8%; in [6], -7.52%; in [7] it was 0.487% (inactive); in experiment [10] it was -3.28% (inactive); in [12], -13.4% (inactive); in experiment [13], -4.17% (inactive). The max response in [15] is 2.58% (inactive). The activation in experiment [8] was -5.93% (inactive); in experiment [9], 0.108% (inactive).
Take `COc1ccc(OC)c(OC)c1`: the outcome in experiment [1], in experiment [18] and in experiment [16] was inactive. In addition, the Potency entry in experiment [2], in experiment [17], in experiment [4], in [5] and in experiment [11] was “inactive” throughout. For the same compound, the max response in experiment [3] was -0.39%; in [6], -10%; in [7], 2.37% (inactive); in [10] it was 0.14% (inactive); in experiment [12] it was 7.1% (inactive); in experiment [13], -1.79% (inactive). The max response in experiment [15] is 3.06% (inactive). The activation in experiment [8] was -1.46% (inactive); in experiment [9], 0.552% (inactive).
In the case of `c1ccc2cc3c(ccc4ccccc43)cc2c1`, the Potency entry in experiment [2], in experiment [4], in experiment [5] and in experiment [14] was “inactive” in each case. Besides, the max response in experiment [3] is 4.49%; in experiment [6], -11.9%; in experiment [7] it was -3.27% (inactive); in [10], -0.566% (inactive); in experiment [12] it was -18.2% (inactive); in experiment [13], -8% (inactive).
In the case of `CCCCCCCCCCCCCCCCN(C)C`, the max response is -16.5% in experiment [19]; -18.2% in experiment [3]; -9.65% in experiment [6]; -13% (inactive) in experiment [12]; -6.67% (inactive) in [13]; 2.85% (inactive) in experiment [15]. For the same compound, the Potency result in [4], in experiment [5], in experiment [11] and in [14] was “inactive” throughout. In addition, the activation in experiment [8] is -1.17% (inactive); in experiment [9] it was 0.752% (inactive). Further, in experiment [16], the compound was called inactive.
In the case of `CCOC(=O)COc1cc(-n2ncc(C(F)(F)F)c(C)c2=O)c(F)cc1Cl`, the max response in experiment [19] is -4.58%; in experiment [3] it was 9.89%; in experiment [10] it was -2.22% (inactive); in [12] it was 9.1% (inactive); in [13] it was 2.7% (inactive); in [15], -8.22% (inactive). The outcome in experiment [1], in [18] and in experiment [16] was inactive. In addition, the Potency result in [2], in experiment [17], in experiment [5] and in [11] was “inactive” each time. The activation in [8] is 2.36% (inactive); in [9], -2.83% (inactive).
